Experimental data as given in PubChem BioAssay AID1946 (Johns Hopkins Ion Channel Center, 2009).
Out of some 2,400 compounds screened, about 180 (7.5%) were called active. The sample as a whole holds a higher share of actives than the screen did. Values without a mark were called inactive.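 How the source made its calls: active means readout below zero, meaning a drop past 3 SD under the dofetilide-free negative control mean; inactive means the rest.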

molecular target: Potassium voltage-gated channel subfamily KQT member 2 (Rattus norvegicus) (UniProt O88943); test: rat KCNQ2 channel inhibition by compounds alone, confirmation, counter-screen for hERG block protector project, cell-based, CHO, FluxOR thallium flux (AID 1946); settings: CHO-KCNQ2 cells, FluxOR thallium flux fluorescence; at 10 µM; hits give low values; zero marks the 3-SD hit cutoff
Sequence (O88943 whole entry, looked up): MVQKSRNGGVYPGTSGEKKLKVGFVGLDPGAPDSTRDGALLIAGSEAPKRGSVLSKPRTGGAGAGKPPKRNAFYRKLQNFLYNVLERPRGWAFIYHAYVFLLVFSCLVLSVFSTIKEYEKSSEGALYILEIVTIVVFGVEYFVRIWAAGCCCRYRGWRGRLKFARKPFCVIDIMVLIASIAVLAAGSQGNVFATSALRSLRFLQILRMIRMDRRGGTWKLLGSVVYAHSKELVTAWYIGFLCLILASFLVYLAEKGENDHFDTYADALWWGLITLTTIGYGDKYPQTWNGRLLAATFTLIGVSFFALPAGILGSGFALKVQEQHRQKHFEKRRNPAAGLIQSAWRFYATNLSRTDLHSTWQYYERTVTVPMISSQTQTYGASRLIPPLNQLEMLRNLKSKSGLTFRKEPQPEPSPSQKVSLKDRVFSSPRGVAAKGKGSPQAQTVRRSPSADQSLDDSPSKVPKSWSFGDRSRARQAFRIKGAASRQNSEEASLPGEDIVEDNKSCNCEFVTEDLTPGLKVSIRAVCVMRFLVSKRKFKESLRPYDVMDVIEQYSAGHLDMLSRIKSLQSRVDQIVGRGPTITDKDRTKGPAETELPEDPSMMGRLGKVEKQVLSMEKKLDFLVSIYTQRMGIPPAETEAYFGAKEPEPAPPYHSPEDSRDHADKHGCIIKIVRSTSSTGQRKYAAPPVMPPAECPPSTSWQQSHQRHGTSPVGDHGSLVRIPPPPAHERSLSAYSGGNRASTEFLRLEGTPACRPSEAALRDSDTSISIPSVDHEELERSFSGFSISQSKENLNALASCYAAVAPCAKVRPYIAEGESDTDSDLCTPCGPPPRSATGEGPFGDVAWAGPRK

| Structure (SMILES) | activity change vs negative control |
| --- | --- |
| CC(C)(C)c1ccc(C(=O)CC(=O)c2cc(Cl)ccc2O)cc1 | 9.8% |
| CCOC(=O)/C(C)=N/NC(=O)c1cccc([N+](=O)[O-])c1 | 36.5% |
| CN(C)c1oc(-c2ccccc2)nc1C#N | -1.7% (active) |
| Cc1oc(-c2cccs2)nc1CN1CCC(C(=O)N2CCCC2)CC1 | 12.1% |
| S=c1[nH]cnc2scc(-c3ccccc3)c12 | 74.3% |
| COC(=O)C1=C(C)NC2=C(C(=O)CCC2)C1c1ccc(-c2ccsc2C(=O)OC)o1 (centres undefined) | 75.1% |
| O=C(CCc1ccccc1)NC(=S)Nc1cc(C(F)(F)F)ccc1N1CCOCC1 | -15.9% (active) |
| Cc1cccc(N2C(=O)C(O)=C(C(=O)c3cccs3)C2c2cccc(Oc3ccccc3)c2)n1 (centres undefined) | 11.3% |
| O=C(Nc1nnc(-c2ccc3c(c2)CCCC3)o1)C1COc2ccccc2O1 (centres undefined) | 28% |
| Cc1ccc(N=Cc2cc(Cl)cc(Cl)c2O)nc1 | 53.9% |
| O=C(Nn1c(O)c(C=C2N=c3ccccc3=N2)sc1=S)c1cccc(Cl)c1 | 6.4% |
| Cc1ccc(NS(=O)(=O)c2cn(C)c(=O)n(C)c2=O)c(C)c1 | 14.1% |
| Cc1ccccc1NC(=O)C(=O)NNC(=O)COc1ccc2ccccc2c1 | 48.1% |
| CCOC(=O)c1sc2ncnc(NCC(c3cccs3)N(C)C)c2c1C (centres undefined) | 61% |
| CCOC(=O)Cc1csc(NC(=S)NC(=O)c2ccccc2Br)n1 | 38.6% |
| COc1ccc(NC(=O)CC23CC4CC(CC(C4)C2)C3)cn1 | 73.9% |
| CCCCNC(=S)NC(=O)c1ccc([N+](=O)[O-])cc1 | 46.5% |
| CCc1cc2cc(C)cc(C)c2[nH]c1=S | 29.9% |
| CCOc1ccc2nc(N3C(=O)/C(=C/c4ccc(Cl)cc4)NC3=S)sc2c1 | 6.5% |
| CCC1(c2ccc(Cl)cc2)NC(=S)N(c2ccccc2)N1 (centres undefined) | 108% |
| CCOC(=O)c1c(NS(=O)(=O)Cc2ccccc2)sc2c1CCCC2 | 62% |
| COCCn1c(SCC(=O)Nc2cc(C)cc(C)c2)nc2ccccc2c1=O | 12% |
| COc1ccc(C(=O)NNC(=O)C(=O)Nc2cccc3ccccc23)cc1 | 80.5% |
| Cc1csc(NC(=O)c2cc3c(s2)CCCC3)n1 | 49.2% |
| CC1Cc2ccccc2N1C(=S)NC(=O)c1ccc(Cl)cc1Cl (centres undefined) | 83.8% |

| Structure (SMILES) | activity change vs negative control |
| --- | --- |
| CCOc1ccc(C(=O)N(CN2CCCC2=O)c2ccc(C)cc2)cc1 | 44.8% |
| COc1cccc([C@@H]2Oc3ccc(OC)cc3C(=O)[C@H]2OC(=O)NCc2ccc3c(c2)OCO3)c1 | 2.3% |
| Cc1ccc(/C=N/Nc2ccc(C(=O)O)cc2)o1 | 5.5% |
| Cn1c(=S)[nH]c2sc3c(c2c1=O)CCC(C(C)(C)C)C3 (centres undefined) | 99.8% |
| C=CCn1c(=S)[nH]c2sc3c(c2c1=O)CCCC3 | 60.7% |
| S=c1nc[nH]c2c1sc1nc(N3CCOCC3)c3c(c12)CCCC3 | 74.9% |
| COC(=O)Cn1c(=O)c(=O)n(CC(=O)OC)c2ccccc21 | -3.8% (active) |
| S=c1[nH]cnc2scc(-c3ccc(Cl)cc3)c12 | 49.5% |
| Fc1ccc(NC(=S)Nc2nccs2)cc1 | 16.4% |
| CCN(CC)CCCNC(=O)c1cn(-c2cccc(OC)c2)c(=O)c2ccccc12 | -4% (active) |
| COc1ccc(CCNC(=O)c2ccc3c(c2)OCO3)cc1 | 5% |
| COc1ccc(OCC(=O)NNC(=O)C(=O)Nc2ccc(C)cc2)cc1 | 7.7% |
| O=C(CN1CCN(Cc2ccccc2)CC1)NCc1ccccc1Cl | 17.7% |
| COc1cc(OC)cc(C(=O)NNC(=O)C(=O)Nc2cc(OC)c(Cl)cc2OC)c1 | 71% |
| Cc1ccnc(SCCn2c(N3CC(C)OC(C)C3)nc3c2c(=O)n(C)c(=O)n3C)n1 (centres undefined) | -2% (active) |
| ON/C=N/C(=S)Nc1ncc(C(F)(F)F)cc1Cl | 49.3% |
| Cc1cccc(NC(=O)CN2C(=O)S/C(=C\c3cccn3-c3cccc(C(=O)O)c3)C2=O)c1 | 5.2% |
| Cn1c(=O)cc(-c2ccccc2)c2ccccc21 | 2.7% |
| COc1ccc(-c2c(C)c3ccc(OCC(C)=O)cc3oc2=O)cc1 | 4.2% |
| C=CCSc1nc2sc3c(c2c(=O)n1CC)CCc1ccccc1-3 | 35% |
| Cn1c(=O)c(Sc2ccccc2)c(O)c2ccccc21 | 23.4% |
| COc1cc(NC(=O)c2ccccc2)c(OC)cc1NC(=O)Cc1ccc(Br)cc1 | 26.8% |
| COc1ccccc1Cn1c(=S)[nH]c2ccc(Br)cc2c1=O | 7.2% |
| CCn1c(SCC(=O)NC(=O)NCc2ccco2)nc2sc(C)c(C)c2c1=O | 43.3% |
| CCN(CC)c1ccc(NC(=S)NC(=O)c2cccs2)cc1 | 18.4% |

| Structure (SMILES) | activity change vs negative control |
| --- | --- |
| CCn1c(=S)[nH]c2sc3c(c2c1=O)CCCCC3 | 126% |
| CCC(=O)N1CCN(c2nc(CC)nc3sc4c(c23)CCCC4)CC1 | -20.7% (active) |
| Cc1ccc(C(=O)Sc2cccccc2=O)cc1 | 102% |
| COc1ccccc1C(=O)NNC(=O)C(=O)NC1CCCCC1 | 71.2% |
| O=C(COc1ccc(Cl)cc1Cl)NC(=S)N1CCCc2ccccc21 | 0.8% |
| Cc1nn(C(=O)CNC(=O)c2ccccc2)c(C)c1C | 46.6% |
| CCCOc1ccc(C(=O)NNC(=S)NC(=O)c2ccco2)cc1 | -4.6% (active) |
| Cc1cc(=O)oc2cc(OCC(=O)OCC(=O)NC(C)C)ccc12 | 12.7% |
| Cc1ccc(S(=O)(=O)Nc2ccc(O)c3ccccc23)c(C)c1 | -3.3% (active) |
| NC(=O)C1CCN(C(=O)c2cc3c(s2)CCCC3)CC1 | 41.4% |
| COCCCNC(=O)CCc1nnc(Cc2ccc(-c3ccccc3)cc2)o1 | 26.3% |
| O=C1CC(C(=O)N2CCOCC2)C2(CCCCC2)O1 (centres undefined) | -1% (active) |
| c1ccc(-c2csc(Nc3ccc4c(c3)OCCO4)n2)cc1 | 1.2% |
| O=c1c2ccccc2[nH]c(=S)n1CCc1ccccc1 | 33.3% |
| O=C(CCCc1c[nH]c2ccccc12)Nc1ccc(S(=O)(=O)Nc2ncccn2)cc1 | -0.6% (active) |
| O=C(COc1ccc(Br)cc1Br)NC(=S)N1CCCc2ccccc21 | -2.3% (active) |
| O=C(NC(=S)NCCc1ccc(Cl)cc1)c1ccco1 | 23.7% |
| CS(=O)(=O)N(CCc1ccccc1)CC(=O)N1CCN(c2ccc(F)cc2)CC1 | 1.7% |
| Cc1cc2ccccn2c1C(=S)NC(=O)c1ccccc1 | 68.1% |
| O=C(CN1C(=O)S/C(=C\c2cccs2)C1=O)Nc1ccc(C(=O)O)c(O)c1 | 44.5% |
| CC1=NN(c2nc(-c3ccccc3)cs2)C(=O)C1N=Nc1ccccc1 (centres undefined) | -5% (active) |
| O=C(Nc1nc(=O)c2ccccc2s1)c1ccc(Cl)cc1 | 23.9% |
| O=C(/C=C/Nc1ccc(F)c(F)c1)c1cccs1 | -2.9% (active) |
| CCCOc1ccc(C(=O)NNC(=S)NC(=O)c2ccccc2)cc1 | -1.3% (active) |
| O=C(COc1ccc2ccccc2c1)NNC(=O)C(=O)Nc1ccccc1 | 61.8% |

| Structure (SMILES) | activity change vs negative control |
| --- | --- |
| CC1CCc2sc(-c3n[nH]c(=S)o3)cc2C1 (centres undefined) | 35.3% |
| CCOC(=O)c1cnn(-c2nc(SC)nc3sc4c(c23)CCCC4)c1N | 5.9% |
| O=C1C=C(Nc2cccc3cccnc23)c2ccccc2C1=O | 14.9% |
| COc1ccc(-n2ncc3c2CC(C)(C)CC3NC(=O)c2cn[nH]c2)cc1 (centres undefined) | 0.2% |
| CCCCCC/C(C)=C1/SC(=S)NC1=O | 94.1% |
| Cc1ccccc1NC(=O)CN1C(=O)S/C(=C\c2ccc(-c3cc(C(=O)O)ccc3C)o2)C1=O | 10.7% |
| CCN(Cc1ccccc1)C(=S)NC(=O)c1ccccc1Br | 96.1% |
| Cc1ccc(/C(O)=C2\C(=O)C(=O)N(Cc3cccnc3)C2c2ccccc2[N+](=O)[O-])cc1 (centres undefined) | -1.5% (active) |
| O=C(CCN1C(=O)/C(=C/c2cccs2)SC1=S)Nc1cccc(C(=O)O)c1 | 5.2% |
| O=c1[nH]c(N2CCN(c3ccccc3)CC2)nc2c1CCCC2 | 12% |
| O=C(NC(=S)Nc1cccc(C(F)(F)F)c1)c1csnn1 | 138% |
| S=c1[nH]c(-c2ccc(Cl)cc2)cs1 | 140% |
| C/C(O)=C/c1nc2ccccc2[nH]c1=O | -2% (active) |
| Nn1c(SCC(=O)Nc2ccccc2F)nnc1C1CCCCC1 | 10.9% |
| C/C(=N\Nc1nc2ccccc2nc1C)c1ccccc1O | 35.1% |
| CCCCCC(=O)NNC(=S)NC(=O)c1ccc([N+](=O)[O-])cc1 | -10.1% (active) |
| Cc1cccc(OCC(=O)NC(=S)N2CCCc3ccccc32)c1 | -0.9% (active) |
| Cc1cc([N+](=O)[O-])ccc1-c1ccc(C2Nc3ccccc3C(=O)N2O)o1 (centres undefined) | 24.1% |
| Cc1ccc(C(=O)NC(C)c2ccc(C)c(C)c2)s1 (centres undefined) | 53.7% |
| Cc1ccc(C(=O)Nc2sc3c(c2C(=O)O)CCCCC3)o1 | -2.5% (active) |
| Cc1ccc(NC(=S)NC(=O)c2ccc(-c3ccccc3)cc2)cc1 | 10.9% |
| COc1ccccc1C(=O)NNC(=O)C(=O)Nc1ccc(C)c(Cl)c1 | 148% |
| N#Cc1c(NC(=O)c2cc(-n3cnnc3)ccc2Cl)sc2c1CCCC2 | 13% |
| N#Cc1cc(-c2ccccc2)nnc1Oc1ccccc1 | -0.2% (active) |
